In PubChem BioAssay (NCI):
This is part of a sample that, as a whole, favours compounds with a hit. Of some 83,000 tested, about 20% had one in any assay.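 48-hour exposure, single concentration, 96-well plates; percent growth endpoint where 0 means no net growth. Active: below 10.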 Unmarked numbers belong to inactive results. The source made the active and inactive calls.

Key:
Experiment in all cases: NCI-60 one-dose screen, 48 h (100 = growth as untreated, 0 = no growth, -100 = all killed)
Settings in all cases: 10 µM unless noted
NCI-H23 lung = tested on: NCI-H23 lung
NCI-H226 lung = tested on: NCI-H226 lung
NCI-H322M lung = tested on: NCI-H322M lung
HOP-62 NSCLC = tested on: HOP-62 NSCLC
NCI-H460 lung = tested on: NCI-H460 lung
HOP-92 NSCLC = tested on: HOP-92 NSCLC
NCI-H522 lung = tested on: NCI-H522 lung
A549/ATCC NSCLC = tested on: A549/ATCC NSCLC
786-0 renal = tested on: 786-0 renal
COLO 205 colon = tested on: COLO 205 colon
DU-145 prostate = tested on: DU-145 prostate
K-562 leukemia = tested on: K-562 leukemia
MALME-3M melanoma = tested on: MALME-3M melanoma
MDA-MB-231 breast = tested on: MDA-MB-231 breast
RXF 393 renal = tested on: RXF 393 renal
SF-268 CNS = tested on: SF-268 CNS
SF-295 CNS = tested on: SF-295 CNS
SF-539 CNS = tested on: SF-539 CNS
UACC-257 melanoma = tested on: UACC-257 melanoma
M14 melanoma = tested on: M14 melanoma

Structure (SMILES)	growth (NCI-H23 lung)	growth (NCI-H226 lung)	growth (NCI-H322M lung)	growth (HOP-62 NSCLC)	growth (NCI-H460 lung)	growth (HOP-92 NSCLC)	growth (NCI-H522 lung)	growth (A549/ATCC NSCLC) [%]	growth (786-0 renal)	growth (COLO 205 colon)	growth (DU-145 prostate)	growth (K-562 leukemia)	growth (MALME-3M melanoma)	growth (MDA-MB-231 breast)	growth (RXF 393 renal)	growth (SF-268 CNS)	growth (SF-295 CNS)	growth (SF-539 CNS)	growth (UACC-257 melanoma)	growth (M14 melanoma)
CCN(CC)CCOc1ccc(C(=O)/C=C\c2ccc(Cl)cc2Cl)cc1	58.3%	53.5%	63.9%	57.2%	61.3%	24.5%	44%	21.7	35.9%	-53.5% (active)	51.7%	3.71% (active)	42.4%	32.6%	34%	55.2%	63.2%	30%	3.72% (active)	-37.4% (active)
CCCCC#Cc1c(I)n(C2OC(CO[Si](C)(C)C(C)(C)C)C3OC(C)(C)OC32)c(=O)n(C(=O)c2ccccc2)c1=O (stereo not given)	51.9%	67.7%	110%	94.8%	68.5%	-37.6% (active)	71%	67.7	64.1%	-46.9% (active)	74.7%	6.35% (active)	1.91% (active)	10.1%	-56.8% (active)	36.8%	74%	3.54% (active)	77.6%	78.6%
COc1cc2ncnc(Nc3ccc(S(=O)(=O)Nc4nccs4)cc3)c2cc1OCCCN1CCCC1	99.8%	105%	103%	103%	107%	119%	94.1%	102	105%	113%	105%	84.2%	101%	104%	99%	99.2%	106%	101%	99.6%	109%
CCOC(=O)c1c(C)nc2c(c1N)C(=O)C(=O)N2Cc1ccc(OC)cc1	59.6%	90.8%	99.5%	40.1%	101%	39.6%	41.3%	88	39.7%	123%	84.7%	28.8%	58.7%	79.7%	87.9%	64.7%	74.3%	45.5%	76.2%	68.8%
Clc1ccc2nn3c4ccccc4c(OCCN4CCOCC4)nc3c2c1	87.1%	94.6%	84.4%	90.6%	99.9%	72.9%	74.5%	91.8	80.9%	90%	98.9%	88.2%	134%	81.4%	79.3%	91.8%	93.9%	91.6%	107%	122%
Cc1oc(-c2ccc(Cl)cc2)nc1C1=NN(C(=O)c2ccncc2)C(c2ccccc2)C1 (stereo not given)	87.3%	84.6%	93.7%	107%	98.6%	96.1%	86.6%	87.7	83.4%	108%	101%	85.9%	101%	76.7%	82.3%	89.2%	89.4%	95.6%	103%	99.2%
O=C(c1c[nH]c2ccccc12)c1n[nH]c(=S)n1-c1ccc([N+](=O)[O-])cc1	91.8%	77.8%	94.7%	87.4%	95.7%	80.3%	84.7%	81	115%	96.8%	109%	83.3%	106%	91.3%	102%	95.4%	104%	94.1%	99%	95.9%
COc1cc(/C=C/C(=O)N2CCN(C(=O)c3cc(OC)c(OC)c(OC)c3)CC2)ccc1OCCCOc1cc2c(cc1OC)C(=O)N1CCC[C@H]1C=N2	-13.6% (active)	-8.72% (active)	-5.89% (active)	9.35% (active)	6.44% (active)	-37.1% (active)	-54.5% (active)	12.7	11.7%	-63.4% (active)	8.43% (active)	1.04% (active)	-58.6% (active)	9.01% (active)	-55.4% (active)	2.8% (active)	-33.4% (active)	-32.3% (active)	-11.7% (active)	-80.2% (active)
CC/C(=C(\c1ccc(Cl)cc1)c1ccc(OCCN2CCCCC2)cc1)c1ccc(O)cc1	47.6%	78.6%	70.1%	-9.16% (active)	-34.5% (active)	49.9%	58.1%	32.5	-54.9% (active)	-73.5% (active)	39.7%	-28.4% (active)	-38.1% (active)	26.5%	-6.93% (active)	53%	54.6%	50%	-22.1% (active)	-55.5% (active)
COC(=O)c1c(C)nc(C)c2c1C(=O)C=C(NCc1ccccc1)C2=O	72%	93.9%	92.5%	91.2%	67.1%	117%	78.8%	103	84.7%	78.5%	95.8%	69.1%	-1.94% (active)	70.3%	94.5%	78.8%	87.2%	96.9%	104%	66.9%
COC(=O)/C=C1/SC(=Nc2ccc(F)cc2)N(CCc2c[nH]c3ccc(O)cc23)C1=O	62.2%	62.5%	92.1%	27.6%	25.3%	40.2%	23.6%	69.5	40.6%	78.2%	37.2%	37.7%	58.9%	59.3%	32%	45.9%	61.5%	45.3%	39.4%	40.1%
CCOC(=O)/C(=C(/C)NCC(C)C)c1cc(O)c(O)c2c(C)cc(=O)[nH]c12	51.4%	71.9%	62.5%	38.2%	23.1%	40.2%	26.8%	45.2	47.4%	99.7%	64.5%	24.5%	53.8%	61.3%	83%	24.1%	52.3%	35.7%	83.5%	53.3%
COc1ccc(C(=O)Nc2ncc(Cc3ccc(Cl)cc3)s2)cc1	30.5%	41.7%	35.7%	21.2%	5.09% (active)	41.4%	-16.3% (active)	17.7	17.6%	-2.86% (active)	12.6%	7.71% (active)	57.2%	31.3%	3.43% (active)	44.8%	1.3% (active)	-22.9% (active)	46.8%	-29.4% (active)
C=CCN=c1sc(-c2ccc3ccccc3c2)cn1NC(=O)c1cc2ccc1CCc1ccc(cc1)CC2	55.8%	75.2%	97.6%	75.2%	52.3%	59.6%	76.4%	56.1	70.1%	44.5%	75%	35%	76.7%	92.9%	74.1%	62.3%	46%	77.9%	48.7%	75.6%
N=C(N)c1ccc(-c2ccc(-c3ccccc3)o2)o1	49.6%	78.5%	60.3%	46.9%	6.8% (active)	24.2%	50.5%	26.2	33.4%	-73.1% (active)	46.3%	9.73% (active)	50.3%	29.8%	47%	38.1%	44%	35.3%	69.3%	14.1%
